In PubChem BioAssay (NCATS):
Several values for one entry are separate records, joined by “and”; a condition that tells them apart may be missing. Equal values may be shown once. Values without a mark were called inactive. Inconclusive results are not listed. A call without a number means that no potency is given here. Activity calls are given as the source filed them. Unless noted, calls follow the shape of the dose curve; as a rule, active = well fitted curve in the direction sought with a large enough effect; inconclusive = small, poorly fitted or top-dose-only effect, or another doubt; inactive = no such curve, though single readings can be large; an effect the other way counts as inactive or inconclusive.

tested on: not listed separately; assay: Inducers of the Endoplasmic Reticulum Stress Response (ERSR) in human glioma: Validation (AID 504836); details: human glioma cells, ER stress response reporter; series mostly up to 38.3 µM
Procedure, shortened: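 Stably transfected U87-MG glioma cells carrying a GRP78-based luciferase sensor; 16 h compound incubation. Luminescence end-point read 10 min after Bright-Glo addition at room temperature.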

Row | Compound | outcome
1 | CCOC(=O)C(C)(C)Oc1ccc(Cl)cc1 | inactive
2 | CN1C[C@H](C(=O)N[C@]2(C)O[C@@]3(O)[C@@H]4CCCN4C(=O)[C@H](Cc4ccccc4)N3C2=O)C[C@@H]2c3cccc4[nH]cc(c34)C[C@H]21 | inactive
3 | Clc1ccc(Cn2c(CN3CCCC3)nc3ccccc32)cc1 | inactive
4 | C[C@]12CCC(=O)C=C1CC[C@@H]1[C@@H]2CC[C@@]2(C)[C@H]1CC[C@]2(O)C(=O)CO | inactive
5 | C[C@]12CC[C@@H]3c4ccc(O)cc4CC[C@H]3[C@@H]1CCC2=O | inactive
6 | Oc1ccc(/C=C/c2cc(O)cc(O)c2)cc1 | inactive
7 | NS(=O)(=O)c1cc2c(cc1Cl)NCNS2(=O)=O | inactive
8 | CCCC(C(=O)OCCN(CC)CC)(c1ccccc1)c1ccccc1 | inactive
9 | O=C(CCNNC(=O)c1ccncc1)NCc1ccccc1 | inactive
10 | Cc1ccc(/C(=C\CN2CCCC2)c2ccccn2)cc1 | inactive
11 | CCCCC1C(=O)N(c2ccccc2)N(c2ccccc2)C1=O | inactive
12 | Cc1cc(C(C)(C)C)cc(C)c1CC1=NCCN1 | inactive
13 | CNC(=O)Oc1ccc2c(c1)[C@]1(C)CCN(C)[C@@H]1N2C | inactive
14 | CC(C)(Oc1ccc(CCNC(=O)c2ccc(Cl)cc2)cc1)C(=O)O | inactive
15 | CNCCC(Oc1ccccc1OC)c1ccccc1 (stereo unspecified) | inactive
16 | C[n+]1cc2c3c(ccc2c2ccc4cc5c(cc4c21)OCO5)OCO3 | inactive
17 | C[N+](C)(C)CCCCCCCCCC[N+](C)(C)C | inactive
18 | CN(C)C/C=C(/c1ccc(Br)cc1)c1cccnc1 | inactive
19 | Cn1cnc2c1c(=O)[nH]c(=O)n2C | inactive
20 | NC(N)=NC(=O)c1nc(Cl)c(N)nc1N | inactive

biological target: Ubiquitin carboxyl-terminal hydrolase 1 (Homo sapiens) (UniProt O94782); assay: Inhibitors of USP1/UAF1: Pilot qHTS (AID 504865); details: purified USP1/UAF1, Ub-rhodamine cleavage fluorescence; series mostly up to 114 µM;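 also: rhodamine fluorescence freed from ubiquitin-rhodamine substrate followed over time; top concentration of the series differs between compounds; nearly all actives have a fitted effect of over 35% in size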
Sequence (O94782 whole entry, looked up): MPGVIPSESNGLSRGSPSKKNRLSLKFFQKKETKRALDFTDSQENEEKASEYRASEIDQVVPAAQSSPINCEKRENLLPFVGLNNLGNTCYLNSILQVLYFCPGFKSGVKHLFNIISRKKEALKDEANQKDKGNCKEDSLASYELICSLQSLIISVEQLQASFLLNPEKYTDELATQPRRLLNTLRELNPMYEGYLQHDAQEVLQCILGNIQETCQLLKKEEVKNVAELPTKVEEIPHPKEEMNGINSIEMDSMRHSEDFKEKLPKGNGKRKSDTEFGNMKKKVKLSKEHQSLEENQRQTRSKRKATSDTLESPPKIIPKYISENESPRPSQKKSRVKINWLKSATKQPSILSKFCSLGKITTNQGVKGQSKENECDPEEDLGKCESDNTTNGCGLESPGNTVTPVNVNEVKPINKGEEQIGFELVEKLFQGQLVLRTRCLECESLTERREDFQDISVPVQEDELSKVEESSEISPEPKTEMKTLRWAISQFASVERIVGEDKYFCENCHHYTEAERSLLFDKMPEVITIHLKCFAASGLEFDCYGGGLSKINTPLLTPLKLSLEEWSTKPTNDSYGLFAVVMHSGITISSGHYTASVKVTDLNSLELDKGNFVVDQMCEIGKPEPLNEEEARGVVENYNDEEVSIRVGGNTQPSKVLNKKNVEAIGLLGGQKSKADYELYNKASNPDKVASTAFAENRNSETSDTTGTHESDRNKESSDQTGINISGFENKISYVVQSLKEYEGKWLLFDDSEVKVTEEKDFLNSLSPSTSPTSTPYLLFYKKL
Procedure, shortened: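 1nM USP1/UAF1 + cpd, 15 min RT; start w/ Ub-Rho 150nM final; kinetic FL 480/540 nm, 6 reads q60 s. Buffer 50mM HEPES pH 7.8, 0.5mM EDTA, 1mM TCEP, 0.01% Tween-20, 0.1 mg/ml BSA.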

Row | Compound | Potency
21 | CN1C[C@H](C(=O)N[C@]2(C)O[C@@]3(O)[C@@H]4CCCN4C(=O)[C@H](Cc4ccccc4)N3C2=O)C[C@@H]2c3cccc4[nH]cc(c34)C[C@H]21 | inactive
22 | CCC1(c2ccccc2)CCC(=O)NC1=O (stereo unspecified) | inactive
23 | CCN(CC)CCOC(=O)C(C)(c1ccccc1)c1ccccc1 | inactive
24 | Nc1ccc(N)cc1 | inactive
25 | Cc1ccc(N=CN(C)C=Nc2ccc(C)cc2C)c(C)c1 | inactive
26 | CC(C)[N+](C)(CCC(C(N)=O)(c1ccccc1)c1ccccc1)C(C)C | inactive
27 | CCN(Cc1ccc(Cl)nc1)/C(=C/[N+](=O)[O-])NC | inactive
28 | Cc1c(Cl)c(=O)oc2cc(OP(=O)(OCCCl)OCCCl)ccc12 | inactive
29 | C=CCOC(Cn1ccnc1)c1ccc(Cl)cc1Cl (stereo unspecified) | inactive
30 | C[C@H](N)[C@H](O)c1ccc(O)c(O)c1 | inactive
31 | ClC1=C(Cl)C2(Cl)C(CBr)CC1(Cl)C2(Cl)Cl (stereo unspecified) | inactive
32 | CCN1CCCC(OC(=O)C(c2ccccc2)c2ccccc2)C1 (stereo unspecified) | inactive
33 | CC(C)(C)OC(=O)c1ncn2c1[C@@H]1CCCN1C(=O)c1c(Br)cccc1-2 | inactive
34 | NCc1cccnc1 | inactive
35 | CN(C)CC/C=C1\c2ccccc2Sc2ccc(Cl)cc21 | inactive
36 | C[C@]12CC[C@H]3[C@@H](CC=C4C[C@@H](O)CC[C@@]43C)[C@@H]1CC[C@@H]2O | inactive
37 | CN1C[C@@H](NS(=O)(=O)N(C)C)C[C@@H]2c3cccc4c3c(cn4C)C[C@H]21 | inactive
38 | CCS(=O)(=O)C(C)(C)S(=O)(=O)CC | inactive
39 | CC(Cc1ccccc1)NCc1ccccc1Cl (stereo unspecified) | inactive

biological target: Bile acid receptor (Homo sapiens) (UniProt Q96RI1); assay: qHTS assay for small molecule agonists of farnesoid X receptor signaling (AID 588527; calls by dose curve); details: HEK293T FXR-UAS-bla, beta-lactamase ratio, 16 h; stronger effect = higher value
Sequence (Q96RI1 whole entry, looked up): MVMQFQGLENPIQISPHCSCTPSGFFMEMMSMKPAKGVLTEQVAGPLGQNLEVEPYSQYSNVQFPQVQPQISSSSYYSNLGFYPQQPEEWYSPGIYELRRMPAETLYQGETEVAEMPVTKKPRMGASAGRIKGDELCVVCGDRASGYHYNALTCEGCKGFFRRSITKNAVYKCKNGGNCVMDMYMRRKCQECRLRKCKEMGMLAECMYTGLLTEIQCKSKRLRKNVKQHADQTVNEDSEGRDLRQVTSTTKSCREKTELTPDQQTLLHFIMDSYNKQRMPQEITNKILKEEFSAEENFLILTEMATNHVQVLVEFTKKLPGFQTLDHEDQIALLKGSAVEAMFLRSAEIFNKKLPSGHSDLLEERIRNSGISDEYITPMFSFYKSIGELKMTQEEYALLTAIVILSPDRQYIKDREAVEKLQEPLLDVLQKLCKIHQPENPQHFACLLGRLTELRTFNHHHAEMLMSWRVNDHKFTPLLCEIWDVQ
Procedure, shortened: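 Read-out: beta-lactamase reporter fluorescence with CCF4 substrate in GeneBLAzer FXR-UAS-bla HEK293T cells, after 16 h compound exposure at 37 C. Response scaled between DMSO basal (0%) and chenodeoxycholic acid at 100 uM (100%).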

Row | Compound | activation
40 | CCOC(=O)C(C)(C)Oc1ccc(Cl)cc1 | 1.97%
41 | C[C@]12CC[C@@H]3c4ccc(O)cc4CC[C@H]3[C@@H]1CCC2=O | 5.41%
42 | Oc1ccc(/C=C/c2cc(O)cc(O)c2)cc1 | -3.05% and -1.39%
43 | NS(=O)(=O)c1cc2c(cc1Cl)NCNS2(=O)=O | -0.539% and 0.498%
44 | CCCCC1C(=O)N(c2ccccc2)N(c2ccccc2)C1=O | -3.79% and -9.64%
45 | CNC(=O)Oc1ccc2c(c1)[C@]1(C)CCN(C)[C@@H]1N2C | 1.98%
46 | Cn1cnc2c1c(=O)[nH]c(=O)n2C | 0.0385%
